Screens as filed in PubChem BioAssay.
The entries come from a sample that favours hits as a whole.
BoNT A protease: inhibitors of Botulinum neurotoxin A light chain protease | inhibition, % at 10 µM | 0.17% of 360,000 active | multiplex microsphere protease substrate cleavage, flow cytometry; also: plate controls were buffer without enzyme for full effect and enzyme alone for no effect
BoNT F protease: inhibitors of Botulinum neurotoxin F light chain protease | inhibition, % at 10 µM | Multiplex microsphere protease cleavage assay, flow cytometry | 0.22% of 360,000 active; in the data active = inhibition above about 35%, passing the limit was not always enough; inconclusive = no clear call, values can overlap the other calls; also: plate controls were buffer without enzyme for full effect and enzyme alone for no effect
TcdB inh: TcdB glycohydrolase inhibition. TcdB glycohydrolase enzymatic assay, plate reader. P18177. AID 652162. inhibition, % at 9.99 µM. 0.24% of 350,000 active; in the data active = inhibition above about 10%
Bead autofluor: compound fluorescence in toxin protease inhibitor counterscreen; compound autofluorescence counterscreen, microsphere flow cytometry; hits give high values; fluorescence intensity (test concentration not listed); 3.1% of 360,000 active; in the data active = fluorescence intensity above about 16000; inconclusive = no clear call, values can overlap the other calls
Anthrax LF inh2: inhibitors of Bacillus anthracis lethal factor protease | P15917 | multiplex microsphere protease cleavage assay, LF | inhibition, % at 10 µM | 0.12% of 360,000 active | AID 588501; also: plate controls were buffer without enzyme for full effect and enzyme alone for no effect
Target sequence (P15917 whole entry, looked up): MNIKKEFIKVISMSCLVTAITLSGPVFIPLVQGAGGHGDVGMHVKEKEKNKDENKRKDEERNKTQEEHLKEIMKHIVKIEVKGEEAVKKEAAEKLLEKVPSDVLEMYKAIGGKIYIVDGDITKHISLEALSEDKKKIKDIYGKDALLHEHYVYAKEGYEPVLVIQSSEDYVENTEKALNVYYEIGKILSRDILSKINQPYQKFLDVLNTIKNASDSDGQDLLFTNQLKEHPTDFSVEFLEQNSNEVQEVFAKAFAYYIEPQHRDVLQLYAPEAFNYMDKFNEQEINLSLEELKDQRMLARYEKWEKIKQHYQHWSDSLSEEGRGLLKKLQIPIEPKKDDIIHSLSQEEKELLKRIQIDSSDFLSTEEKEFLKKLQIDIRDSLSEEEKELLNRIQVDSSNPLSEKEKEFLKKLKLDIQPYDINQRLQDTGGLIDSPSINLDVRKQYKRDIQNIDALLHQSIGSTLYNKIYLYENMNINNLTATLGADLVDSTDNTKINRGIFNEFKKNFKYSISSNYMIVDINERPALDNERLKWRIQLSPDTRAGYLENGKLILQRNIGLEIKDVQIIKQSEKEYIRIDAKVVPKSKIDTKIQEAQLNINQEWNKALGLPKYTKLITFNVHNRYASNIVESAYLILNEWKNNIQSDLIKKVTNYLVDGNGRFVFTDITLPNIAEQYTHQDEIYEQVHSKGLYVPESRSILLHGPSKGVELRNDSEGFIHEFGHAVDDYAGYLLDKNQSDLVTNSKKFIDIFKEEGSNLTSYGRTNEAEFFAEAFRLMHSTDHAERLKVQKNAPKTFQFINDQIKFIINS
An asterisk follows results filed as active. Rule as the data show it, unless noted: active = inhibition above about 30%; inconclusive = no clear call, values can overlap the other calls; inactive = below that.

Screening Cc1ccccc1C(=O)N1CCN(C(c2ccccc2)c2ccccc2)CC1 returned BoNT A protease inconclusive, BoNT F protease inconclusive, TcdB inh -0.1, Bead autofluor 3922 and Anthrax LF inh2 -1.1.
Screening O=C(c1cccc(F)c1)N1CCCCN2[C@H](CO)[C@@H](c3ccc(-c4ccc(F)cc4)cc3)[C@@H]2C1 returned TcdB inh 0.0.
Screening CCOc1cc(C(c2c(C)[nH][nH]c2=O)c2c(C)[nH][nH]c2=O)ccc1OS(=O)(=O)c1ccccc1 returned BoNT A protease -0.3, BoNT F protease -5.6, Bead autofluor 20887* and Anthrax LF inh2 0.2.
CCOc1ccc(N2C(=O)/C(=C/c3ccco3)C(=O)NC2=S)cc1 was read as BoNT A protease 3.1, BoNT F protease 47.0*, Bead autofluor 2781 and Anthrax LF inh2 -11.0.
For CC(C)(C)[S@@](=O)N1Cc2cc(C(=O)NCc3ccncc3)nc(-c3cccc(-c4cccc(C#N)c4)c3)c2[C@H]1CCO the results were TcdB inh -0.1.
Screening C=C(C)C1CC=C(C)/C(=N/NC(=O)COc2cccc(C)c2)C1 (stereo unspecified) returned BoNT A protease -3.2, BoNT F protease -7.6, Bead autofluor 17668* and Anthrax LF inh2 -3.0.
For Cc1noc(C)c1NC(=O)N(C)C[C@@H]1Oc2ccc(NC(=O)C3CCCCC3)cc2CC(=O)N([C@@H](C)CO)C[C@H]1C the results were TcdB inh -1.2.
Screening CCn1c(SCC(=O)N2CCN(c3ccccc3)CC2)nnc1-c1cc2cc(Cl)ccc2o1 returned BoNT A protease inconclusive, BoNT F protease 0.1, Bead autofluor 22674* and Anthrax LF inh2 -2.9.
`CCC(Sc1nc(C)cc(=O)[nH]1)C(=O)Nc1nc2c(s1)CCCC2` (stereo unspecified) gave BoNT A protease inconclusive, BoNT F protease -2.9, Bead autofluor 22164* and Anthrax LF inh2 -7.4.
Screening CCOC(=O)/C=C/C(=O)Nc1cccc([N+](=O)[O-])c1 returned BoNT A protease 1.6, BoNT F protease 6.7, Bead autofluor 2122 and Anthrax LF inh2 -1.6.
For O=C1CN(Cc2ccccc2)C[C@@H]2[C@H](c3ccc(Br)cc3)[C@@H](CO)N12 the results were TcdB inh 0.8.
`COc1ccc(OC)c(NC(=O)c2sc3nc(Cc4ccccc4)cc(C(F)(F)F)c3c2N)c1` gave BoNT A protease 0.9, BoNT F protease -0.2, Bead autofluor 20176* and Anthrax LF inh2 1.2.
For CC(C)C(=O)Nc1ccc(C(=O)NNC(=O)CCCOc2ccc(Cl)cc2Cl)cc1 the results were BoNT A protease inconclusive, BoNT F protease -3.0, Bead autofluor 24267* and Anthrax LF inh2 -3.1.
For c1ccc2c(N3CCCCC3)ncnc2c1 the results were BoNT A protease -1.2, BoNT F protease 14.0, Bead autofluor 4588 and Anthrax LF inh2 -4.3.
`COc1ccc(C(=O)Nn2c(C3CCC3)nc3ccccc3c2=O)c(OC)c1` gave BoNT A protease 4.4, BoNT F protease 6.7, TcdB inh -0.1, Bead autofluor 18494* and Anthrax LF inh2 -7.8.
Cc1ccc(C(C(=O)NC2CCCCC2)N(C(=O)Cc2c[nH]c3ccccc23)c2ccccc2)o1 (stereo unspecified) was read as BoNT A protease inconclusive, BoNT F protease 3.6, Bead autofluor 20827* and Anthrax LF inh2 -1.8.
C[C@@H]1CN([C@H](C)CO)C(=O)c2cc(-c3ccc(C#N)cc3)cnc2O[C@H]1CN(C)C(=O)Nc1ccc(C(F)(F)F)cc1 was read as TcdB inh -5.0.
For COc1ccc(C(CNC(=O)c2ccc(-c3nc4ccccc4s3)o2)N2CCCC2)cc1 (stereo unspecified) the results were BoNT A protease -11.3, BoNT F protease -4.5, TcdB inh 1.2, Bead autofluor 20254* and Anthrax LF inh2 5.8.
COCCCNC(=O)c1ccc(-c2nc3ccccc3nc2-c2ccccc2)cc1 was read as BoNT A protease -1.7, BoNT F protease -1.0, TcdB inh 0.0, Bead autofluor 6662 and Anthrax LF inh2 -5.3.
`CO[C@H]1CN(C)C(=O)c2cc(NC(C)=O)ccc2OC[C@H](C)N(S(=O)(=O)c2cn(C)cn2)C[C@@H]1C` gave TcdB inh -0.5.
Screening CCN1CCN(C(=O)c2nn(-c3ccccc3)c(=O)c3ccccc23)CC1 returned BoNT A protease 2.4, BoNT F protease 2.0, Bead autofluor 18559* and Anthrax LF inh2 -2.5.
CCOc1ccc2[nH]c(=S)[nH]c2c1 was read as BoNT A protease -0.5, BoNT F protease -9.0, Bead autofluor 4344 and Anthrax LF inh2 -0.7.
CCCN1CN(Cc2ccccc2)CC2=C1CC(C)(C)CC2=O was read as BoNT A protease 0.4, BoNT F protease -1.9, Bead autofluor 6460 and Anthrax LF inh2 3.6.
`CNC[C@H]1Oc2cc(C#Cc3ccc(OC)cc3)ccc2S(=O)(=O)N([C@@H](C)CO)C[C@@H]1C` gave TcdB inh -1.5.
